# Screening results deposited in PubChem by National Center for Advancing Translational Sciences (NCATS).
# The entries come from a sample that favours hits as a whole.
# KDM5B inhibitor = KDM5B demethylase inhibition. KDM5B demethylase, FDH-coupled NADH fluorescence (FDH is formaldehyde dehydrogenase). AID 1347165. 220,000 compounds, 2.6% hits. Potency, µM (top dose mostly 57.7 µM), actives largely listed as inhibitors. Q9UGL1; active means well fitted inhibition curve with a large enough effect; further: nearly all actives have a fitted effect of over 70% in size
# Target sequence (Q9UGL1 whole entry, looked up): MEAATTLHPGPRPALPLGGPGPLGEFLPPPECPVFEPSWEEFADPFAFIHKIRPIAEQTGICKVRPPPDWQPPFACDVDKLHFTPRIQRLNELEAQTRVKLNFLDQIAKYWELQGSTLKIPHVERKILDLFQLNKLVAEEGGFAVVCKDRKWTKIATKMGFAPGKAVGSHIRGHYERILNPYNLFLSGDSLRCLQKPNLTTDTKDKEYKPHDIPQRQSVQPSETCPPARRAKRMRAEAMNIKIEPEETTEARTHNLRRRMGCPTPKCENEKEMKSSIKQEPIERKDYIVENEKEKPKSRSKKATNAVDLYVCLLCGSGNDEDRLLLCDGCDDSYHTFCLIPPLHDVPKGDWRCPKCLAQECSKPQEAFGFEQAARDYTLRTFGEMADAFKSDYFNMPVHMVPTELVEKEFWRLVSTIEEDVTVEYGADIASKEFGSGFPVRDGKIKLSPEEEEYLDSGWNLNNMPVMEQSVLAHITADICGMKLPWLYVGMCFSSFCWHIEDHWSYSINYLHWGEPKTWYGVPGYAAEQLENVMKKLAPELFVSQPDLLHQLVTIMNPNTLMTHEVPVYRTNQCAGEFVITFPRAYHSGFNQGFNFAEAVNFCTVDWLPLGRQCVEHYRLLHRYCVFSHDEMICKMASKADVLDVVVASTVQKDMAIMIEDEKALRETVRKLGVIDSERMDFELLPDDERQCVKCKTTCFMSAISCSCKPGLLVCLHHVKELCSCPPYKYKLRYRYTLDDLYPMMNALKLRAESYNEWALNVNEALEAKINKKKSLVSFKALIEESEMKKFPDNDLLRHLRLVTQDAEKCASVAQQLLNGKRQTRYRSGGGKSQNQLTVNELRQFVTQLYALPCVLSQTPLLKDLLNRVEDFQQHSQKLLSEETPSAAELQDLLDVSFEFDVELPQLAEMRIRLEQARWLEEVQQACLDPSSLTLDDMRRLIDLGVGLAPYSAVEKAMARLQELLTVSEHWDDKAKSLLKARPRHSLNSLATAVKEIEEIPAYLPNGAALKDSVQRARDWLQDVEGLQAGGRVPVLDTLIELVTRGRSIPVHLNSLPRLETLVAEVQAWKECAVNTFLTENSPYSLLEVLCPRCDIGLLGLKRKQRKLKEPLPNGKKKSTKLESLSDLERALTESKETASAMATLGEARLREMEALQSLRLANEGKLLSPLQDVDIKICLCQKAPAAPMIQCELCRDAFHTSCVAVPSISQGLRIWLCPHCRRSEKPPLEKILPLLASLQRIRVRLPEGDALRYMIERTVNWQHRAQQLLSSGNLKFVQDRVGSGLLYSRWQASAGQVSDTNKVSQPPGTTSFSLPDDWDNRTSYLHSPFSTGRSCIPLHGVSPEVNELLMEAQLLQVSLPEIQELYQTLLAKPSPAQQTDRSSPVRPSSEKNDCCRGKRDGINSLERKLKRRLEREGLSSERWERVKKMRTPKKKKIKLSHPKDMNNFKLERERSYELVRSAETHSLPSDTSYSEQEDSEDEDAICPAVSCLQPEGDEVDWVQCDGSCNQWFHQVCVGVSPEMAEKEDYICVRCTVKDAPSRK
#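 Measured: NADH fluorescence change, 30 min, RT. System: KDM5BΔAP 200 nM final, H3K4me3 peptide, α-KG, Fe(II), ascorbate, NAD⁺ plus FDH, pH 7.5 HEPES. Compounds: titrated, 10 min pre-incubation with enzyme.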
# A number is an active result; - = inactive.
SMILES,KDM5B inhibitor
O=C(NCC1Cn2cccc2CN1Cc1ccccc1)c1ccsc1 (stereo not drawn),25µM
Cc1ccc(-c2ccnc3cc(C)nn23)cc1,-
COCCCNc1nc2c(S(=O)(=O)c3ccc(C)cc3)nnn2c2ccccc12,79.4µM
COC[C@H]1C[C@@H](NC(=O)C2CCOCC2)[C@H](O)[C@@H]1O,-
Cc1cc(N2CCC(c3[nH]ncc3Cc3ccccc3)CC2)nc(N)n1,-
COc1ccc(C(=O)N[C@@H]2CCC[C@@H]2C(=O)N2CCOCC2)cn1,-
Cc1ccc(NC(=O)CCc2ccc(C)s2)c(C)c1,-
O=C(O)CCCC(=O)N1CCN2C(=O)c3cc(-c4ccco4)ccc3NC(=O)[C@@H]2C1,39.8µM
CCCCN(C)C(=O)Cn1c(C2CC(=O)N(c3cccc(OC)c3)C2)nc2ccccc21 (stereo not drawn),-
CCOc1ccc(C2(c3cccc(F)c3)CCCCC2)cc1,-
CCCn1c(=O)c2ccccc2n(CC(=O)N(C)c2cccc(Cl)c2)c1=O,-
Cc1cnc(CCNC(=O)Cc2ccccc2)n1CC1CC1,-
Cc1ccc(SCCNC(=S)Nc2ccc(F)cc2)cc1,-
COc1ccc(NC(=O)Cc2cc(Cl)c3c(c2)OCCCO3)cc1S(=O)(=O)N(C)C,-
O=C(NC1CC1)c1ccc(-c2ccc(N3CCCCCC3)nc2)cc1,-
COc1ccccc1NC(=O)c1nc2ccccc2nc1N1CCOCC1,-
COCCN1C(=O)c2cccn2CC1CNC(=O)c1n[nH]c(=O)c2ccccc12 (stereo not drawn),-
O=C(NCc1ccc(F)cc1)N1CCC(N2CC3CC(C2)[C@H]2CCCC(=O)N2C3)CC1 (stereo partly drawn),-
O=C(c1cc(F)ccc1Cl)N1CCC2(CC1)CC(O)CCO2 (stereo not drawn),-
CCCCN(CCCC)C(=O)c1csc(Br)c1,-
CCC(O)c1cc2n(n1)CCN(C(=O)c1nc(N)nc3c1CCCC3)C2 (stereo not drawn),28.2µM
Cc1ccc(C(=O)N2CCC3(CC2)CC(c2cccc(C(F)(F)F)c2)=NO3)cc1,-
CCc1ccc(C(=O)N2CCCN(c3nnc4ccccn34)CC2)cc1,25.1µM
c1ccc(CCCNc2nccc(-c3ccccn3)n2)nc1,28µM
COCCNC(=O)c1ccc2c(c1)N(C)C(CC(=O)NCC(C)(C)C)CO2 (stereo not drawn),28µM
SMILES,KDM5B inhibitor
COCC1CN(C(C)=O)CC12CCN(Cc1cccc(OC)c1OC)CC2 (stereo not drawn),-
N#CCOc1ccc2ccccc2c1,-
Cc1ccc(C(=O)/C=C/c2cccc(/C=C/C(=O)c3ccc(C)o3)c2)o1,-
CCCCc1ncc(CN2CCN(Cc3ccccc3)CC(O)C2)[nH]1 (stereo not drawn),-
Cn1nc(C2CCNC2)c2c(C(=O)NCc3ccc(F)cc3)cc(C3CC3)nc21 (stereo not drawn),79µM
Cc1cc(C(=O)NCc2ccccn2)sc1C,-
N#C/C(=C/c1cccc(/C=C(/C#N)c2nc3ccccc3[nH]2)c1)c1nc2ccccc2[nH]1,-
O=C(O)c1cccc(-c2cccc(F)c2)c1,-
COC(=O)CNC(=O)Cn1ccc2cc(Cl)ccc21,-
CC(NC(=O)c1[nH]c2ccc(Cl)cc2c1Cl)C(N)=O (stereo not drawn),-
Cc1ccnn1CC(=O)NCc1cccnc1Oc1cccc(C(F)(F)F)c1,-
O=C1Nc2ccc(-c3ccccc3)cc2C(=O)N2CCN(C(=O)c3cccc(F)c3)C[C@H]12,28.2µM
Fc1cccc(NC2CCCN(Cc3cccn3-c3nccs3)C2)c1 (stereo not drawn),-
COC(=O)c1c(NC(=O)CSc2nc3ccc(C)cc3[nH]2)sc2c1CCC2,-
Cn1cnc2cc(-c3ccccc3)cc(C(=O)NCc3cccnc3)c21,32µM
O=C(NCc1ccc(F)cc1)c1cnc2n[nH]c(-c3ccccc3)c2n1,-
COc1ncccc1-c1cc(C(=O)NCc2c(C)cc(C)[nH]c2=O)c2c(c1)N(C(C)C)CCO2,28µM
O=S(=O)(Cc1cccc(Cl)c1)NCCc1noc(-c2ccccc2)n1,-
O=c1oc2ccc(Br)cc2cc1S(=O)(=O)N1CCCCC1,-
O=C1NCCOCCN(S(=O)(=O)c2ccc3c(c2)CCC3)[C@H]2CCC[C@@H]12,-
CCC(=O)N1CCN(c2oc(/C=C/c3ccc(C)cc3)nc2C#N)CC1,-
CCOc1ccc(C(=O)OCc2nc(N)c3ccccc3n2)cc1,-
c1ccc(-c2noc(-c3cncnc3N3CCCCCC3)n2)cc1,-
c1ccc(-c2ccc(CNCc3cccnc3)o2)cc1,-
O=C(CCC[C@H]1NC[C@@H]2C[C@H]1CN(Cc1ccccc1)C2)NC1CCN(Cc2ccccc2)CC1,-
SMILES,KDM5B inhibitor
O=S(=O)(c1ccc(Br)cc1)N1CCN(c2ccc(Nc3ccccc3)nn2)CC1,-
Cc1cccc(C)c1NC(=O)c1cnc2ccccc2n1,-
Fc1ccccc1-c1noc(-c2nc(-c3ccccc3F)no2)n1,-
C/C=C/Cn1c(SCCCCCC)nc2c1c(=O)[nH]c(=O)n2C,-
O=C(c1cccc(Cl)c1)N1CCN(c2nc3ncccc3o2)CC1,-
CCSc1nc2c(c(=O)[nH]1)C(c1ccc(C)o1)C1=C(CCCC1=O)N2 (stereo not drawn),-
O=C(CCCc1cccs1)N(Cc1cccnc1)C1CC1,-
COc1ccc(-c2ccc3ncc(Nc4cccc(Cl)c4)n3n2)cn1,-
Cc1ccc(Oc2ccccc2NC(=O)Cn2nc(C(N)=O)c3ccccc3c2=O)cc1,-
CN(C)C[C@@H]1CN(C)C[C@H]1NS(=O)(=O)c1ccc(Cl)cc1,-
COc1cccc(CNC(=O)c2cc(-c3ccncc3)cn2C)c1,-
CC(C)c1nc2c(c(-c3ccc(O)cc3)n1)CN(Cc1ccc(OC(F)(F)F)cc1)CC2,17.8µM
CC(C)CN1C(=O)c2ccccc2C(C(=O)Nc2ccncc2)C12CCCC2 (stereo not drawn),-
CC(C)CN1C(=O)c2cccn2CC1CNC(=O)Cc1cccc(F)c1 (stereo not drawn),-
COc1ccc(-c2nc(C3CC(=O)N(c4ccc(OC)c(OC)c4)C3)no2)c(C)c1 (stereo not drawn),-
CNCCN1C(=O)CC[C@H]2CN(C(=O)c3ccc(Cl)cn3)CC[C@H]21,-
COCCN1CCCCCC(O)c2cc(C(=O)N3CCN(c4ccccc4OC)CC3)ccc21 (stereo not drawn),-
CCNC(=O)CSc1cc(C)c2cccc(C)c2n1,-
O=C(CCSc1ccccc1F)Nc1cccc(-n2cnnn2)c1,-
COc1ccc(F)cc1C(=O)C(=O)O,-
O=C(c1ccc(C(F)(F)F)cc1)N1CCNCC1,-
CC(C)CCOc1ccc(/C=C/c2nc3ccccc3s2)cc1,-
CNC(=O)[C@@H]1CN(C(=O)c2ccc(C)[nH]c2=O)C[C@H]1c1nc(COC)no1,25µM
COc1ccc(NC(=O)CC#N)c(C)c1,-
N#Cc1ccc(Oc2cccc3cccnc23)cc1C#N,-
CCOC(=O)c1sc(NC(=O)c2cccc(S(=O)(=O)N3CCOCC3)c2)cc1C,-
COc1ccc(-c2cc(C(=O)NCCc3cnc[nH]3)c3c(c2)N(C)CCO3)cc1OC,32µM
CC1CCN(S(=O)(=O)c2cn(CC(=O)Nc3ccc(F)cc3Cl)cn2)CC1,-
C=CCNc1nc(-c2cccnc2)nc2ccccc12,-
Cc1cc(C(=O)NCCc2ccccn2)sc1C,-
